Test results as given in PubChem BioAssay AID1903 (Southern Research Specialized Biocontainment Screening …, 2009).
Out of some 310,000 compounds screened, about 1,200 (0.39%) were called active. How the calls were made is not given here. A selection follows. Potency and affinity values are given separately.

molecular target: Large T antigen (Simian virus 40) (UniProt P03070); assay: TAg ATPase/helicase activity blockers – biochemical (AID 1903); details: SV40 large T antigen ATPase/helicase inhibition assay; at 20 µM; hits give high values
Sequence (P03070 whole entry, looked up): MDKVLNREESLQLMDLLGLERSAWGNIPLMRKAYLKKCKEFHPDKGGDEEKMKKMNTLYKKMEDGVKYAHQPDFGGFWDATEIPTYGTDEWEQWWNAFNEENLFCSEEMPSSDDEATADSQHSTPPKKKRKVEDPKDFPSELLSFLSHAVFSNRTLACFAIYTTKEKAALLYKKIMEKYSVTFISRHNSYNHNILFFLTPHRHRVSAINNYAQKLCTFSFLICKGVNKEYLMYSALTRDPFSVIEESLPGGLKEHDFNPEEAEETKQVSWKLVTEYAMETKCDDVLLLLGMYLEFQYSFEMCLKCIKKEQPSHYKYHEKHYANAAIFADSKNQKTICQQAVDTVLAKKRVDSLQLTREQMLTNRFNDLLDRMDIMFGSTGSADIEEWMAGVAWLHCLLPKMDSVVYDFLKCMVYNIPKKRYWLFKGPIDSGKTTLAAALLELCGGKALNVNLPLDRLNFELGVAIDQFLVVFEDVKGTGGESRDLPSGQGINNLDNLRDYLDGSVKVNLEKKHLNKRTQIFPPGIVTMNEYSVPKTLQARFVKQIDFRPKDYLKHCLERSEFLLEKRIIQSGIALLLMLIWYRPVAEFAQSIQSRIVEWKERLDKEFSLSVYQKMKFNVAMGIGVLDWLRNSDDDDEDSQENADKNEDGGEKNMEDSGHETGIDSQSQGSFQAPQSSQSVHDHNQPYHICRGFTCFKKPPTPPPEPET

| Structure (SMILES) | inhibition |
| --- | --- |
| NS(=O)(=O)c1ccc(CCNC(=O)C(=O)Nc2cc3c4c(c2)CC(=O)N4CCC3)cc1 | 10.2% (inactive) |
| CCN(C(=O)COC(=O)c1cncc(Br)c1)C1CCS(=O)(=O)C1 (configuration not stated) | 2.6% (inactive) |
| CN(C)S(=O)(=O)c1cccc(COC(=O)c2ccc(Cl)cc2O)c1 | 4.75% (inactive) |
| CCn1ccnc1CNC(=O)CC1C(=O)NCCN1Cc1ccc(OC)cc1OC (configuration not stated) | 8.33% (inactive) |
| CC(OC(=O)c1ccc(NS(=O)(=O)c2cccs2)cc1)C(=O)N(C)C1CCCCC1 (configuration not stated) | 12.6% (inactive) |
| O=C(NCCCO)c1ccc2[nH]c3c(c2c1)CCCC3 | 2.41% (inactive) |
| COc1ccccc1OC(C)C(=O)Nc1nc(-c2ccc(S(=O)(=O)N3CCOCC3)cc2)cs1 (configuration not stated) | -2.76% (inactive) |
| O=C(O)CCC(=O)NNC(=O)c1ccc([N+](=O)[O-])cc1 | 24.3% (inactive) |
| CN1CCN(c2ccccc2NC(=O)c2ccc(N3CCCCC3)c([N+](=O)[O-])c2)CC1 | 1.97% (inactive) |
| COc1cc(C(=O)NCc2nnc(SCC(=O)NC3CCCCC3)o2)cc(OC)c1OC | 9.82% (inactive) |
| CNC(=S)N(CCCO)Cc1cc2cc3c(cc2[nH]c1=O)OCO3 | 4.07% (inactive) |
| N#Cc1cc2c(nc1SCC(=O)Nc1sc3c(c1C#N)CCC3)CCCCCC2 | -1.85% (inactive) |
| Cc1nc(NC(=O)CCl)sc1C(=O)N(C)C | 22.7% (inactive) |
| C#CCOCCOCCOCCNc1nc(N2CCOCC2)nc(N2CCN(C(=O)CCCCCCCCCCNC(=O)[C@H]([C@@H](C)CC)n3cc(CCCCN=C(N)N)nn3)CC2)n1 | 5.58% (inactive) |
| C#CCOCCOCCOCCNc1nc(N2CCN(C(=O)CCCCCCCCCCNC(=O)[C@H]([C@@H](C)CC)n3cc(CCCCN=C(N)N)nn3)CC2)nc(N2CCN(C(=O)CCCCCCCCCCNC(=O)[C@@H]([C@H](C)O)n3cc(C)nn3)CC2)n1 | 7.94% (inactive) |
| CCOC(=O)c1cc(-c2ccc(OC)cc2)n(CCC(=O)NCCN2CCC(C)CC2)c1C | 5.63% (inactive) |
| CCN(CC)C(=O)Cn1cnc2ccccc2c1=O | 5.63% (inactive) |
| Cc1ccc(/C=C2/NC(=O)N(c3ccccc3)C2=O)o1 | 22.8% (inactive) |
| Cc1ccc(/C=C2/C(=O)N(c3ccccc3)C(=S)N2C)o1 | 6.66% (inactive) |

| Structure (SMILES) | inhibition |
| --- | --- |
| CCOc1ccc(N2C(=O)/C(=C/c3ccc(C)o3)N(C)C2=S)cc1 | 15.8% (inactive) |
| CCCN1C(=O)/C(=C/c2ccc(C)o2)NC1=S | 33.1% (inactive) |
| Cc1ccc(/C=C2\C(=O)Nc3ccccc32)o1 | 11.2% (inactive) |
| COc1ccc(N2C(=O)C3CC(C)=C(C)CC3C2=O)c(OC)c1 (configuration not stated) | 11.1% (inactive) |
| O=C1/C(=C\c2ccco2)NC(=S)N1c1ccccc1 | 35.2% (inactive) |
| COc1ccc(N2C(=O)/C(=C/c3cccs3)NC2=S)cc1 | 14.1% (inactive) |
| COc1cc(O)c(C(CC(=O)N2CCCC(C)C2)c2ccc3c(c2)OCO3)c(OC)c1 (configuration not stated) | 6.43% (inactive) |
| Cn1cccc1C(=O)NNC(=O)c1ccccc1Br | 8.13% (inactive) |
| CC1(C)CC(=O)/C(=C(\O)Cc2ccccc2)C(=NCCCCCC(=O)O)C1 | 4.38% (inactive) |
| CCCCNCc1cccn1-c1ccccc1 | 24.7% (inactive) |
| COc1c(C)cccc1C(=O)Nc1ccc(OCC(=O)N2CCOCC2)cc1C | 14.7% (inactive) |
| COCC(=O)N/N=C\c1ccccc1OC/C=C/c1ccccc1 | 4.69% (inactive) |
| C=CCOc1ccc(C=Nc2ccc(OC)cc2)c(O)c1 | 28.3% (inactive) |
| COc1ccc(N=Cc2[nH]c3ccccc3c2O)cc1 | 13.7% (inactive) |
| Cc1csc(NC(=O)CSc2nnc(-c3ccccc3)o2)n1 | -6.99% (inactive) |
| COc1cc(/C=N/NC(=O)CSc2nc3ccccc3n2C)cc(OC)c1OC | -1.56% (inactive) |
| CCn1c(SCC(=O)N/N=C/c2cc(OC)c(O)c(OC)c2)nc2ccccc21 | -7.37% (inactive) |
| CCn1c(SCC(=O)N/N=C/c2ccc(OC)c(OC)c2)nc2ccccc21 | 6.02% (inactive) |
| Cn1c(SCC(=O)N/N=C/c2ccncc2)nc2ccccc21 | 2.44% (inactive) |

| Structure (SMILES) | inhibition |
| --- | --- |
| Cc1cc(SCC(=O)N/N=C/c2ccc(O)cc2O)nc2ccccc12 | 7.95% (inactive) |
| O=C(N/N=C/c1ccc(O)cc1)c1cc(-c2ccccc2)nc2ccccc12 | 14.6% (inactive) |
| Cc1cc(SCC(=O)N/N=C/c2ccc(C(=O)O)cc2)nc2ccccc12 | 6.65% (inactive) |
| COc1cc(/C=N/NC(=O)c2cc(-c3ccccc3)nc3ccccc23)ccc1O | 25.1% (inactive) |
| C#CCOCCOCCOCCNc1nc(N2CCN(C(=O)CCCCCCCCCCNC(=O)[C@@H](CCC(=O)O)n3cc(CCCCCN)nn3)CC2)nc(N2CCN(C(=O)CCCCCCCCCCNC(=O)[C@H](CO)n3cc(CCCCCN)nn3)CC2)n1 | 31.5% (inactive) |
| CCOC(=O)C1=C(C)N(C)C(=S)N(C)C1c1ccc(OC)cc1 (configuration not stated) | -2.82% (inactive) |
| CCOc1cc2sc(N3CCC(C(=O)NCCCN4CCCC4=O)CC3)nc2cc1Br | 12.1% (inactive) |
| Cc1ccc(C(=O)NCCc2n[nH]c(=S)n2C)cc1 | 10.6% (inactive) |
| CCC(=O)N1c2ccccc2[C@@H](N(C(C)=O)c2ccccc2)C[C@H]1C | 4.31% (inactive) |
| O=C(c1ccccc1)N1CCN(C2CC3CCC2C3)CC1 (configuration not stated) | 6.45% (inactive) |
| O=C1/C(=C/c2ccc(F)cc2)SC(=S)N1CC(=O)N1CCCCC1c1cccnc1 (configuration not stated) | 18.2% (inactive) |
| CCOC(=O)c1c(C)n(C)c2c(C)cc(O)c(OC(C)=O)c12 | 1.3% (inactive) |
| COC(=O)c1ccc(N)c(CS(=O)(=O)c2ccc(Cl)cc2)c1 | -0.68% (inactive) |
| OCC1(Cc2ccccc2)CCCN(Cc2ccc3c(c2)OCCO3)C1 (configuration not stated) | 10.8% (inactive) |
| CC(C)n1cnc2cc(NCc3nc4ccccc4n3C)ccc21 | 20.2% (inactive) |
| Cc1ccc(C(=O)Nc2nnc(CC(=O)N/N=C/c3ccc(O)c(O)c3)s2)cc1 | 19.4% (inactive) |
| O=C(CSc1nc2ccccc2o1)N/N=C/c1ccc(C(=O)O)cc1 | 16.5% (inactive) |
| O=C(Cc1nnc(NC(=O)c2ccccc2)s1)N/N=C/c1ccc(O)cc1 | 17.1% (inactive) |
| O=C(CSc1nc2ccccc2o1)N/N=C/c1ccccc1 | 12.4% (inactive) |
